PubChem BioAssay (NCI)
Compounds without any hit were thinned out: in the full panel of roughly 83,000, 20% have a hit.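 Step 1: grow cells in 96-well plates. Step 2: add test compound at a single concentration. Step 3: incubate 48 h. Step 4: record percent growth.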 Unmarked numbers belong to inactive results. Calls of active or inactive are those of the source.

What follows are compounds tested on UO-31 renal (assay: NCI-60 one-dose screen, 48 h (100 = growth as untreated, 0 = no growth, -100 = all killed)). Conditions: 10 µM unless noted.
Protocol: Growth inhibition of the UO-31 human tumor cell line is measured as a screen for anti-cancer activity. Cells are grown in 96 well plates and exposed to the test compound for 48 hours. Compounds are tested at a single concentration, which is 10^-5 M for most compounds. The reported endpoint is percent growth (GI% or GIPRCNT), where numbers from 0 - 100% represent growth inhibition, and numbers from -100% - 0 represent cell death. For example, a value of 40 represents 60% growth inhibition. A value of 0 means no net growth occurred over the course of the experiment. A value of -40 indicates 40% of cells at the beginning of the experiment died by the end of the experiment. A value of -100 means all cells are dead at the end of the experiment.
NCI-60 Human Tumor Cell Lines Screen was performed using the standard one-dose NCI protocol, which is described in more detail at https://dtp.cancer.gov/discovery_development/nci-60/default.htm.
Compounds with GIPRCNT values below 10 were considered active. Activity score was based on GIPRCNT using the following formula: […]
Score is 0 for GIPRCNT values of 100 or above, 50 for GIPRCNT values of 0, and 100 for GIPRCNT values of -100.

Compound | growth
Cc1cc(NC(=O)CCc2ccc(N3C(N)=NC(N)=NC3(C)C)cc2)ccc1S(=O)(=O)F | 101%
OB([O][Hg][c]1ccccc1)[O][Hg][c]1ccccc1 | -94.1% (active)
Cc1cc([N+](=O)[O-])c(Cl)cc1NS(=O)(=O)c1ccccc1 | 63.8%
[O]=[Sn]([CH]1CCCCC1)[CH]1CCCCC1 | -90.4% (active)
CCC(CO)NC1CCCCC1 (stereo not given) | 66%
C=CCc1ccc(OC(=O)Cc2ccccc2)c(OC)c1 | 77.1%
CC1(C)N=C(N)N=C(N)N1c1ccc(OCCCCNC(=O)c2ccc(S(=O)(=O)F)cc2)c(Cl)c1 | 77%
C#CC1(O)CCC2(C)C(CCC3C4CCC(=O)C4(C)CCC32)C1 (stereo not given) | 86.8%
NC(=O)OCC(CO)(c1ccccc1)c1ccccc1 | 80.1%
O=C1NC(=O)C(CN2C(=O)C3(c4ccccc42)[C@H](Cl)C(=O)N3c2ccccc2)C(=O)N1 (stereo not given in full) | 69.2%
Nc1c(Br)cc2c3c(cccc13)-c1ccccc1-2 | 42.4%
CCCCn1cc(C(=O)/C(C#N)=C/c2cc3ccccc3nc2Cl)c2cc(OC)ccc21 | 61.6%
COc1cc(N(CCCl)CCCl)ccc1C=Nc1ccccc1C(=O)O | 78.5%
C[CH2][Pb]([CH2]C)([CH2]C)[O]C(=O)c1ccc(N)cc1 | 52.1%
Oc1ccc(O)c2c1C1(Cl)C(Cl)=C(Cl)C2(Cl)C1(Cl)Cl | 44.2%
COc1cc(C2CC(=O)Nc3nc(N)[se]c32)c(OC)c2c1OCO2 (stereo not given) | 86.8%
C[C@]12CC[C@@H]3c4ccc(OC(=O)Cc5ccc(N(CCCl)CCCl)cc5)cc4CC[C@H]3[C@@H]1CC[C@@H]2OC(=O)Cc1ccc(N(CCCl)CCCl)cc1 | 82.7%
CC12CCC3C(CC=C4CC(O)CCC43C)C1C/C(=C\N1CCOCC1)C2=O (stereo not given) | 79.2%
CC1CC=CCC12C(=O)NC(=S)NC2=O (stereo not given) | 92.9%
CC(C)Nc1ccc(Nc2ccccc2)cc1 | 83.1%

Compound | growth
O=C(CCCN1CCC2(CC1)C(=O)NCN2c1ccc(F)cc1)c1ccc(F)cc1 | 83.6%
Oc1c(Br)cc(Br)cc1Br.[Cu+2] | 81.2%
O=C(c1cccs1)C1NO[N+]([O-])=C1c1cccs1 (stereo not given) | -83.3% (active)
CCN1CC2(CN(CC)C1=S)C(=O)NC(=O)NC2=O | 99.4%
CCCCN(CCCC)CC(O)c1ccccc1 (stereo not given) | 100%
CCC[CH2][Sn]1([CH2]CCC)[O]C(=O)c2cccc([N+](=O)[O-])c2C(=O)[O]1 | -100% (active)
CCC[CH2][Sn]([CH2]CCC)([CH2]CCC)[O]C(=O)CC | -90.4% (active)
N#CC1c2ccccc2C=CN1C(=O)c1ccc(N(CCCl)CCCl)cc1 (stereo not given) | 71%
CC(=O)OC1CCC2(C)C(=CCC3C4CC(CN5CC5)C(=O)C4(C)CCC32)C1 (stereo not given) | 34.1%
O=C(CI)Nc1ccc(Br)cc1 | -82.3% (active)
COc1cccc2c1C(=O)c1c(O)c3c(c(O)c1C2=O)CC(O)(/C(C)=N/NC(=O)CCC(=O)N/N=C(\C)C1(O)Cc2c(O)c4c(c(O)c2C(OC2CC(N)C(O)C(C)O2)C1)C(=O)c1c(OC)cccc1C4=O)CC3OC1CC(N)C(O)C(C)O1 (stereo not given) | -7.96% [5 µM] (active)
CC[C@@H](C)/C=C(C)/C=C/C(=O)c1c(O)c(-c2ccc(O)cc2)cn(O)c1=O | -8.98% (active)
COc1ccc(-c2ccc(OC)c(OC)c2OC)cc1 | 39.4%
ClCCN(CCCl)C(c1ccccc1)c1ccc(Cl)cc1 (stereo not given) | 104%
CC1(C)N=C(N)N=C(N)N1c1ccc(CCCCc2ccc(S(=O)(=O)F)cc2)c(Cl)c1 | 59.9%
c1ccc(-c2ccc3ccccc3[o+]2)cc1 | 73.5%
Oc1ccc(Br)cc1CN1CCN(Cc2ccc(Cl)cc2)CC1 | 47.4%
COC(=O)C1CC2c3ccccc3C1c1ccccc12 (stereo not given) | 83.6%
O=[N+]([O-])c1ccc(F)c([N+](=O)[O-])c1F | 78.3%
COc1cc(/C=C\c2cc(OC)c(OC)c(OC)c2)cc(N/C=C\C(=O)c2ccc(OC(F)(F)F)cc2)c1OC | 32.9%
